# For part of these data: Results with a measured potency or affinity are listed apart.
# Legend:
# Parameters in all cases: scale not given: direction of the effect not stated beside the values
# [1] = target: Protein translocase subunit SecA (Escherichia coli (strain K12)) (UniProt P10408); assay: Assay to Identify E. coli SecA ATPase Inhibitors; assay type: functional; conditions: 30 µM
# [2] = target: T1, Ubiquitin-activating enzyme e1, putative (Leishmania donovani (strain BPK282A1)) (UniProt E9BSI1); assay: Leishmania donovani Ubiquitin Activating Enzyme (LdE1); assay type: functional; conditions: 30 µM
# T1 sequence (whole entry): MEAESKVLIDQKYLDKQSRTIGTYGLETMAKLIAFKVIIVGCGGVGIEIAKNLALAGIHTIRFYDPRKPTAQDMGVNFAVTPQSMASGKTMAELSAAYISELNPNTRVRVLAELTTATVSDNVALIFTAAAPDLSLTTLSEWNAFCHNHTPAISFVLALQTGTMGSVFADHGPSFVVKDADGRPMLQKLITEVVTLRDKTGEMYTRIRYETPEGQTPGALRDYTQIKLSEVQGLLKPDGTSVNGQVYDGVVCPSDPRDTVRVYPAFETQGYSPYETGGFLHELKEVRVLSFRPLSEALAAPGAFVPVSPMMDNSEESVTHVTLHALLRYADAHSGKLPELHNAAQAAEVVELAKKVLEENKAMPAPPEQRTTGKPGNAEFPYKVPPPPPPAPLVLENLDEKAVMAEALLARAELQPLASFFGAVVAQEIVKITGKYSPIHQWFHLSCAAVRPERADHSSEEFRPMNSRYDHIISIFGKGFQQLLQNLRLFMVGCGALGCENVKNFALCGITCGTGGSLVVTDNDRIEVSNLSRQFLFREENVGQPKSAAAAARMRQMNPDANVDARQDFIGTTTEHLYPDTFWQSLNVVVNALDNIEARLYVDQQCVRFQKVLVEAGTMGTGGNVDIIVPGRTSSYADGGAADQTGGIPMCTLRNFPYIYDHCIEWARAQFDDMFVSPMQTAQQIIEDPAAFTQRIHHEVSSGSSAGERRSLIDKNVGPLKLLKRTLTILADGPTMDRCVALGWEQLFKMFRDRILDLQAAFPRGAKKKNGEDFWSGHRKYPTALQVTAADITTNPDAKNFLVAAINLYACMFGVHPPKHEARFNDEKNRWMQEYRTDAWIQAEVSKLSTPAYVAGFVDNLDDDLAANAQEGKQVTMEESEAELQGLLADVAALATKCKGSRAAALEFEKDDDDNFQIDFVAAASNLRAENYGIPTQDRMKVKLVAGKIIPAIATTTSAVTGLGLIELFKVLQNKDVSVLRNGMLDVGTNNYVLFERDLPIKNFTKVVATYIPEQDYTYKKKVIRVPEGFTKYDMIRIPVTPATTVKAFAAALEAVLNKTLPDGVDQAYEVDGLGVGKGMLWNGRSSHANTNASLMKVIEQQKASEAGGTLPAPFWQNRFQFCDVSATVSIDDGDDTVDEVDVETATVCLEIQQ
# [3] = target: Sialic acid-binding Ig-like lectin 9 (Homo sapiens) (UniProt Q9Y336); assay: Hs-Siglec9 ALPHAscreen SOP 20170721; conditions: 10 µM
# Sequence of Sialic acid-binding Ig-like lectin 9 (Homo sapiens) (Q9Y336 whole entry): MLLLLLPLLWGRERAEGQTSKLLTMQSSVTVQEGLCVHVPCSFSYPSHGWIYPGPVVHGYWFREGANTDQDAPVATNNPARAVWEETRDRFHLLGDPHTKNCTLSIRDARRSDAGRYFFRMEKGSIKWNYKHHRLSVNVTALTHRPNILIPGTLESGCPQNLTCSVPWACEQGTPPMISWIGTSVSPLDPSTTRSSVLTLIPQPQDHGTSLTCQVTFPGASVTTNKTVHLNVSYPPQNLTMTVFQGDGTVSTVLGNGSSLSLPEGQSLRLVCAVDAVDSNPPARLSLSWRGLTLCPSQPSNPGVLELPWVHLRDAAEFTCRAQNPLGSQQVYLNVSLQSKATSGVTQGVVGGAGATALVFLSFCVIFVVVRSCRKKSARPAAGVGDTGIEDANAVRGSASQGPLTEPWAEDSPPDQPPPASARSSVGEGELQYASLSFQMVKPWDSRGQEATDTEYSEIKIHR
# Trypanosoma cruzi = assay: Trypanosoma cruzi phosphomannomutase and mannose-1-phosphate guanylyltransferase assay; assay type: functional; conditions: 10 µM
# [4] = target: T2, Arginase-2, mitochondrial (Homo sapiens) (UniProt P78540); assay: in vitro enzyme assay to detect the production of urea directly proportional to the activity of Arginase II; assay type: functional; conditions: 33.3 µM; also: in the data most compounds retested in dose-response had high values
# T2 sequence (whole entry): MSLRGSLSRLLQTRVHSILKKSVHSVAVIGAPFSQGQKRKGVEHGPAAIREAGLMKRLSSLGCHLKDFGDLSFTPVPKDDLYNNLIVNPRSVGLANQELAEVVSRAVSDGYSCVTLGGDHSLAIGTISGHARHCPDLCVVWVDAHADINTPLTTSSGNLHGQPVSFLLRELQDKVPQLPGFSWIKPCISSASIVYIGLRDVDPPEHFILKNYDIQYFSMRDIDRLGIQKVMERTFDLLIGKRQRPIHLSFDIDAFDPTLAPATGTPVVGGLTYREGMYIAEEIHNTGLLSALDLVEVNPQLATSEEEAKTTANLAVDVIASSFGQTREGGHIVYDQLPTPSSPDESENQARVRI
# [5] = target: T3, Proteasome subunit beta (Trypanosoma cruzi) (UniProt O96673); assay: Trypanosoma cruzi proteasome chymotrypsin-like activity (TcProtChymo) assay.; also: in the data most compounds retested in dose-response had high values; assay type: functional; conditions: 9.37 µM
# T3 sequence (whole entry): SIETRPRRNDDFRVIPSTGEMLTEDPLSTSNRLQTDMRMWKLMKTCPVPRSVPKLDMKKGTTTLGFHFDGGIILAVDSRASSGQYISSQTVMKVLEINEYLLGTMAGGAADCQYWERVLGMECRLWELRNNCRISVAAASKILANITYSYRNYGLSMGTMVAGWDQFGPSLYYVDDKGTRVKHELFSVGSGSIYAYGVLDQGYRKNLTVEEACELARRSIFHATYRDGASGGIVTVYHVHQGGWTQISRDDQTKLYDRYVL
# Homo sapiens = species on record: Homo sapiens; assay: To identify inhibition of the IFN signalling (Jak-Stat) pathway via expression of an eGFP reporter gene under the control of an IFN-stimulated response element (ISRE) containing MxA promoter.; assay type: functional; conditions: 30 µM
# [6] = target: T4, Tyrosyl-tRNA synthetase, putative (Trypanosoma cruzi (strain CL Brener)) (UniProt Q4DSP6); assay: Trypanosoma cruzi tyrosyl tRNA synthetase (TcYRS) _High Tyrosine SOP; assay type: functional; conditions: 30 µM; also: in the data most compounds retested in dose-response had high values
# T4 sequence (whole entry): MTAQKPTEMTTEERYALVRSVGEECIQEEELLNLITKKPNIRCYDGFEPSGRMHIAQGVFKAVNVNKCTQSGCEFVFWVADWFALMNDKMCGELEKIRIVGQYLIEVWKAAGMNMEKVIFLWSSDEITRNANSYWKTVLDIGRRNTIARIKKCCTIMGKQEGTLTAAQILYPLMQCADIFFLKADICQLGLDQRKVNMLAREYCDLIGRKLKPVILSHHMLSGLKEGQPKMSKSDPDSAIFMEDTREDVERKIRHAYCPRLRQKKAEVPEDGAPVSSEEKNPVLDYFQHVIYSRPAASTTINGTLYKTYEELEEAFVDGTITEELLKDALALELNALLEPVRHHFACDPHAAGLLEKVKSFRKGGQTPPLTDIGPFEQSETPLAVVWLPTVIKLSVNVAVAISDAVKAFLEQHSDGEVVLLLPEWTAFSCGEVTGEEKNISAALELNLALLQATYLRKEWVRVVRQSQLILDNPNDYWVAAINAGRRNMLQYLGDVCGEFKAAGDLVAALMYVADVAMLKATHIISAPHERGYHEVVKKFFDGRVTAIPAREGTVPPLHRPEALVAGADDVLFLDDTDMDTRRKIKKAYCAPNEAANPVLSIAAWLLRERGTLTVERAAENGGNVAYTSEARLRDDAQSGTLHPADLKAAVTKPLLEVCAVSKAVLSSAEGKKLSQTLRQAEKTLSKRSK
# [7] = target: T4, Tyrosyl-tRNA synthetase, putative (Trypanosoma cruzi (strain CL Brener)); assay: Trypanosoma cruzi tyrosyl tRNA synthetase (TcYRS) SOP; assay type: functional; conditions: 30 µM
# [8] = target: Chromo domain-containing protein 1 (Saccharomyces cerevisiae (strain ATCC 204508 / S288c) (Baker's yeast)) (UniProt P32657); assay: ScCHD-1 Enzyme Inhibition Assay; assay type: functional; conditions: 30 µM; also: in the data most compounds retested in dose-response had high values
# Sequence of Chromo domain-containing protein 1 (Saccharomyces cerevisiae (strain ATCC 204508 / S288c) (Baker's yeast)) (P32657 whole entry, the tested form may be a part): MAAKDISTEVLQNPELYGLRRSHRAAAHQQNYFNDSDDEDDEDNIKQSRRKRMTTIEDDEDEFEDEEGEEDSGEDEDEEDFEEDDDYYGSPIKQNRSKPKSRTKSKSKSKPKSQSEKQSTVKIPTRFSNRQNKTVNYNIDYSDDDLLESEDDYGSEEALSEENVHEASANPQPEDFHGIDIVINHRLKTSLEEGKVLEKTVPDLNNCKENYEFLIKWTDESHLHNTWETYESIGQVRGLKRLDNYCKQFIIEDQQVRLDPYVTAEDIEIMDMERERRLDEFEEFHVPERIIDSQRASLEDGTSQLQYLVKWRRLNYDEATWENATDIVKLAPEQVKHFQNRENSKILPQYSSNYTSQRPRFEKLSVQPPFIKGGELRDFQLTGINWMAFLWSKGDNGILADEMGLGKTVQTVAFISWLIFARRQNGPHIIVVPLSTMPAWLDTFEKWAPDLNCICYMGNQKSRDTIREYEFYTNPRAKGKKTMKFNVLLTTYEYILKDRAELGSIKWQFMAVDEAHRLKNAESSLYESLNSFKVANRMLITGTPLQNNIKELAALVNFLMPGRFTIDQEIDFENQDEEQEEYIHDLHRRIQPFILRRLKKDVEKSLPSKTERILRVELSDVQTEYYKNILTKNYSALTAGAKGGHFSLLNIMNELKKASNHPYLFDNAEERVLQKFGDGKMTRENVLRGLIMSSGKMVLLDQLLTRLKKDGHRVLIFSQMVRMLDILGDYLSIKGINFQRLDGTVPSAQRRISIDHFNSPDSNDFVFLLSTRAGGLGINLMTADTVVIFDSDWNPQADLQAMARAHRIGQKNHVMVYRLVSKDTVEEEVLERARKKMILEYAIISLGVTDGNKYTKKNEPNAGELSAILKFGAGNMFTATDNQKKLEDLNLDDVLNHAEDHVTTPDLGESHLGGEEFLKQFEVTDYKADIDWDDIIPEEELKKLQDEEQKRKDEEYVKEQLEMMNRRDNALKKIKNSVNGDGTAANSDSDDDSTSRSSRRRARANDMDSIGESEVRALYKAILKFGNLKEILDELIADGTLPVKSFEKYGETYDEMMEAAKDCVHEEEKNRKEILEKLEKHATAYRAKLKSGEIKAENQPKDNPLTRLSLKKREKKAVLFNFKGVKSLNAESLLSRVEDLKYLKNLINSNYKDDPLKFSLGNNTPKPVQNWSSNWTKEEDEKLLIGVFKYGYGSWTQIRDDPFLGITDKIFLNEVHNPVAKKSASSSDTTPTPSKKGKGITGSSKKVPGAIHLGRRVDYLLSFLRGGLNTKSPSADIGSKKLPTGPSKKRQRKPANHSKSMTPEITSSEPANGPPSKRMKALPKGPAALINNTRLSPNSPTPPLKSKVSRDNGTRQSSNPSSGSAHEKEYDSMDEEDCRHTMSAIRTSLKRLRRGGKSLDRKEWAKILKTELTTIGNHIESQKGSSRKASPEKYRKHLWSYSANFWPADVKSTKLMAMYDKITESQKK
# Sequence of Protein translocase subunit SecA (Escherichia coli (strain K12)) (P10408 whole entry): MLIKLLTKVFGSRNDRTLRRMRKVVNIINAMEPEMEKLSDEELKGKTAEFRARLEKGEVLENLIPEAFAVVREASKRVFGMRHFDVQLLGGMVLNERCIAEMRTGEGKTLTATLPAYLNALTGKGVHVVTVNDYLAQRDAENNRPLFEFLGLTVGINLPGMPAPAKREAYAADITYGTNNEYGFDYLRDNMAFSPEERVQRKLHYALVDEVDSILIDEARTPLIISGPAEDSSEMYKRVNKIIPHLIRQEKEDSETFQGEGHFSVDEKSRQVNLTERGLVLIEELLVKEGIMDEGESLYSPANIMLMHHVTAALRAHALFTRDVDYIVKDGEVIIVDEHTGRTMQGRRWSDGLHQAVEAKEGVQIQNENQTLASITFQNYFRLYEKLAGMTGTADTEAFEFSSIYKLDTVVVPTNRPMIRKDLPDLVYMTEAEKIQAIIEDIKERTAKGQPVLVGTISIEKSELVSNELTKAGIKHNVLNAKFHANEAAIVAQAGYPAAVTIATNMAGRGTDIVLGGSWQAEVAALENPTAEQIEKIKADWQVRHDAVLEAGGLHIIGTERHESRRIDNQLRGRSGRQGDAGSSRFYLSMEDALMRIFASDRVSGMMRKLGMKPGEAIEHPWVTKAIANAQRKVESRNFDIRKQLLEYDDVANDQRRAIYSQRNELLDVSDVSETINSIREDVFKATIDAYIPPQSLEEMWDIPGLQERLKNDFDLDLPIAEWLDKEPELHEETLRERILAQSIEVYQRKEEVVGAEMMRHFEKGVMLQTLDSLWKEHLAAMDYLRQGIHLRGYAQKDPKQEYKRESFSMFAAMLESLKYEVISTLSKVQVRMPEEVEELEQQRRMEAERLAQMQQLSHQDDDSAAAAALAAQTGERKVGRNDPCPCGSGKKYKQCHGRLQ
SMILES,Percent Effect [1],Percent Effect [2],Percent Effect [3],Percent Effect (Trypanosoma cruzi),Percent Effect [4],Percent Effect [5],Percent Effect (Homo sapiens),Percent Effect [6],Percent Effect [7],Percent Effect [8]
COCC(=O)N1CC[C@@H](N2CCOCC2)[C@@H]1Cc1ccccc1,-3.93%,14.3%,-1.41%,0.0974%,13.8%,22%,-2.33%,17.4%,15.4%,2.12%
Cc1ccc(NC(=O)C2CSCN2C(=O)c2cc[nH]n2)c(C)c1 (stereo not given),-2.87%,5.13%,9.07%,4.79%,-0.41%,0.768%,-8.73%,3.35%,20.5%,-1.03%
CC(C)c1noc(CCCC(=O)NC2CCS(=O)(=O)C2)n1 (stereo not given),-0.362%,13.3%,-4.53%,2.01%,-7.98%,12.6%,8.49%,5.79%,15.4%,-11%
COCC(=O)N1CCC2(CC1)CCN(Cc1ccccn1)C2=O,-4.26%,-3.9%,-5.87%,-2.24%,-3.64%,1.5%,-7.24%,-2.63%,-5.13%,0.829%
COc1c(CNC2CCSc3ccc(F)cc32)c(C)nn1C (stereo not given),0.667%,13%,7.38%,-0.373%,-12.5%,10.9%,64.7%,5.88%,11.8%,-4.85%
Cc1n[nH]c(=O)c2c(NC(=O)CN3CCC(O)CC3)oc(C)c12,-1.08%,10.3%,-12.1%,-8.17%,0.41%,19.4%,21.8%,4.31%,10.8%,-5.11%
CC(C)N(Cc1nc2c(cnn2C)c(=O)[nH]1)c1ccccc1,-2.48%,10.3%,-5.08%,5.54%,4.1%,1.96%,7.17%,5.26%,18.1%,-3.23%
Cn1cc(CN2CCC3(CC(=O)N(c4ccc5c(c4)OCO5)C3)C2)cn1 (stereo not given),-2.97%,1.3%,-2.34%,1.85%,-2.43%,-1.15%,4.19%,4.74%,5.13%,-0.178%
Cc1noc(C)c1C(=O)N1CC[C@H]2C[C@@H](c3nccs3)O[C@@H]2C1,-6%,6.49%,1.62%,5.55%,-10.5%,14.2%,-13.4%,7.89%,12.8%,-3.15%
Cc1nc(-c2cccc(C(=O)O)c2)cc(C2CCN(C(C)C)C2)n1 (stereo not given),-2.85%,6.67%,1.03%,-1.18%,4.87%,9.69%,1.3%,6.35%,17.5%,-15.1%
COc1ccccc1-c1cc(C(F)(F)F)c2c(C)nn(CC(=O)O)c2n1,5.48%,14.7%,-8.22%,-2.56%,6.64%,11.5%,26.5%,-13.8%,-17.5%,-17.5%
O=C(Cc1cn2ccsc2n1)N1CCCC(n2cncn2)C1 (stereo not given),-3.72%,12.8%,-3.95%,-4.22%,-5.74%,13.9%,31.1%,4.31%,13.2%,-5.26%

# Source: ChEMBL document CHEMBL3988442, “University of Dundee, Small-Polar-MMV Screening Library” (2021)
